BRCA1 expr up: BRCA1 expression activation; MCF7-BRCA1-FFLuc reporter, luminescence, 48 h; response scale: scaled: vehicle 0%, 10 µM genistein 100%; Potency, µM (highest dose often 46.1 µM), for the others: at the top dose activation, usual class: activators; hit rate 1.1% among 380,000; also: potency is read from the fitted curve at half-maximal effect; nearly all actives have a fitted effect of over 80% in size
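First, MCF7-BRCA1-FFLuc cells (2000/well) attach for 2 h; next, compounds are pin-added and incubated 48 h at 37 °C; finally, luciferase reagent is added and luminescence read after 15 min.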
IL2 activator: IL-2 activation. IL-2 activation reporter assay, cell-based qHTS; stimulated with anti-CD3/CD4/CD28 beads; in transgenic mouse T cells. activation, % (series mostly up to about 46 µM). hit rate 0.065% among 360,000. AID 652025; in the data active = activation above about 50%; inconclusive = mostly about 30% to 49%; also: 0% is about no effect
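Readout is EGFP and DsRed signal by fluorescent plate cytometry after 18 h at 37 degrees C. Transgenic mouse T cells (750/well) received compound for 60 min before bead stimulation (anti-CD3, anti-CD4, anti-CD28); memory T cells served as non-tolerant control.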
Nrf2 activator: activators of Nrf2 (ARE) signaling; AREc32 ARE-luciferase reporter (MCF7-derived line), luminescence, 24 h; Potency, µM (series often up to 46.1 µM), inactives show at the highest dose activation, usual class: activators; hit rate 0.31% among 410,000; also: potency is read from the fitted curve at half-maximal effect; % of control where 0% means no effect; nearly all actives have a fitted effect of over 65% in size
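AREc32 cells carrying an ARE-driven firefly luciferase, 1000 cells/well in OPTI-MEM with 5% FBS, dosed after overnight attachment and incubated 24 hr at 37 deg C. Steady-Glo luminescence read after 30 min at RT.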
ELG1 repair inh: ELG1-dependent DNA repair inhibition. HEK293T ELG1-luciferase reporter, luminescence, 16 h; DNA damage induced by 5-fluorouridine. Potency, µM (top dose mostly 46.1 µM), without a hit: at the highest dose activity change, negative = inhibition, usual class: inhibitors. hit rate 2.3% among 330,000; also: potency is read from the fitted curve at half-maximal effect; % is scaled to controls: 0 for no effect and ±100 for the full control effect; nearly all actives have a fitted effect of over 55% in size
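Cells (2,000 per well) received 5-fluorouridine plus test compound or DMSO and were incubated 16 hr at 37 °C, 5% CO2. Luciferase activity was read by luminescence 30 min after ONE-Glo addition; signal suppression marked inhibition of damage-induced ELG1 function.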
* hit, by the source's call; ? = inconclusive; nt = no result shown; [ ] = dose if it differs, or a comment. In the library only some 3.1% were active in any assay of this set; here they are far more common. Unless noted, calls follow the shape of the dose curve; as a rule, active = well fitted curve in the direction sought with a large enough effect; inconclusive = small, poorly fitted or top-dose-only effect, or another doubt; inactive = no such curve, though single readings can be large; an effect the other way counts as inactive or inconclusive.

SMILES	BRCA1 expr up	IL2 activator	Nrf2 activator	ELG1 repair inh
O=C(CCc1nnc2n(Cc3ccc(F)cc3)c(=O)c3ccccc3n12)NCCN1CCOCC1	15%	-3	0%	9%
O=C(CN1C(=O)COc2ccc(S(=O)(=O)N3CCCCCC3)cc21)NCCc1ccccc1	nt	nt	0%	nt
O=C(COc1cccc(NC(=O)c2cccc([N+](=O)[O-])c2)c1)c1ccc(F)cc1	-60%	-1	0%	?
NC(=S)n1[nH]c(-c2ccc([N+](=O)[O-])cc2)c(N=Nc2ccc(Cl)cc2)c1=O	-60%	-6	0%[9.22 µM]	2.9µM*
Oc1ccccc1C=NN=Cc1c(O)ccc2ccccc12	-59%	52*	?	nt
Cc1ccc(Cn2nnc3c(=O)[nH]c(C4CCCN(C(=O)Nc5ccc(F)cc5)C4)nc32)cc1 (configuration not stated)	-23%	-3	0%	16µM*
Cc1ccc(NC(=O)c2ccc(-c3nn(C)c(=O)c4ccccc34)cc2)cc1	-73%	-1	0%	?
CC(=O)c1ccc(N/N=C(/C(N)=O)C2=NC(C)(C)Cc3ccccc32)cc1	-62%	0	-1%	21µM*
CCCCCCCCN1C(=O)[C@H](CC(=O)NCCc2ccccc2OC)C[C@@]2(C(=O)OC)CC(C)(C)CC=C12	nt	-1	nt	nt
Cc1ccc(-c2noc(C3CCCCC3)n2)cc1	10µM*	0	3%	?
COc1cc(C(=O)Nc2ccc3oc(-c4ccccc4)nc3c2)cc(OC)c1OC	nt	nt	-3%	nt
CCOC(=O)c1ccc(NC(=O)C2CCCN(c3ncnc4onc(C)c34)C2)cc1 (configuration not stated)	nt	nt	5%	nt
CCc1ccc2c(CN3CCN(S(=O)(=O)c4ccccc4F)CC3)cc(=O)oc2c1	-68%	-1	4%	23µM*
CCn1c(C(=O)N2CCC(C(=O)N3CCN(c4cccc(C)c4C)CC3)CC2)cc2sccc21	nt	nt	-2%	nt
CC(C)(C)c1ccc(C(=O)C[n+]2ccccc2Cl)cc1	7.9µM*	nt	nt	nt
Cc1ccc(C)c(NC(=O)CN2C(=O)c3cccc4cccc2c34)c1	16%	nt	1%	nt
Cc1cc(C(=O)CN2C(=O)C(=O)N(Cc3ccccc3)C2=O)c(C)n1CC1COc2ccccc2O1 (configuration not stated)	-54%	-1	0%	6.5µM*
CC(C)(C)C1CCC(=O)N(CCOc2ccccc2)CC1 (configuration not stated)	13µM*	0	4%	?
O=C1C(=C(c2ccccc2)N2CCOCC2)Cc2ccccc21	-79%	-4	?	nt
CCN1C(=O)/C(=C\N2CCCc3ccccc32)SC1=S	-10%	9	0%	?
CCN1/C(=C/c2cc[n+](CCCS(=O)(=O)[O-])c3ccccc23)Sc2ccccc21	-7%	226*	0%	0%
Cc1ccc(Cl)cc1-n1ncc2c(N3CCN(Cc4ccccc4)CC3)ncnc21	nt	nt	0%	nt
CCOC(=O)c1[nH]c(C)c(CCC(=O)Nc2ccc(N(CC)CC)cc2C)c1C	nt	nt	0%	nt
COc1ccc(C2CC(c3c(-c4ccccc4)c4cc(Cl)ccc4[nH]c3=O)=NN2S(C)(=O)=O)cc1 (configuration not stated)	-57%	1	5%	?
Fc1ccc(CSc2nnc(-c3ccccn3)o2)cc1	4µM*	1	0%	?

Source: PubChem (National Center for Advancing Translational Sciences (NCATS))
